Hits are enriched below; roughly 2.5% of the tested compounds scored in any of these assays.
MARV entry inh – qHTS for inhibitors of binding or entry into cells for Marburg Virus; Marburg virus pseudotyped entry inhibition, cell reporter; Potency, µM (doses to about 37.8 µM), usual class: inhibitors; 1.8% of 300,000 active; calls by dose curve; tested in HEK293 cells
Vaccinia Venus – qHTS for Stage-Specific Inhibitors of Vaccinia Orthopoxvirus: Venus Reporter Primary qHTS; Vaccinia virus Venus reporter expression, fluorescence; Potency, µM (titrated, usually from 36.5 µM), actives largely listed as inhibitors; 0.46% of 330,000 active; AID 720580, 2013; calls by dose curve; tested in A549 cells; further: nearly all actives have a fitted effect of over 30% in size
LASV entry inh – qHTS for Inhibitors of binding or entry into cells for Lassa Virus. Lassa virus pseudotype entry inhibition, cell reporter. Potency, µM (top dose mostly 37.9 µM), usual class: inhibitors. 1.2% of 300,000 active; calls by dose curve; tested in HEK293 cells; further: nearly all actives have a fitted effect of over 50% in size
Vaccinia mCherry – qHTS for Stage-Specific Inhibitors of Vaccinia Orthopoxvirus: mCherry Reporter Primary qHTS; Vaccinia virus mCherry reporter infection, fluorescence; Potency, µM (doses to about 36.5 µM), hits mostly inhibitors; 0.63% of 310,000 active; calls by dose curve; tested in A549 cells; further: nearly all actives have a fitted effect of over 35% in size
Hits are given with their value; 0 = inactive; ? = inconclusive; - = not tested or not shown; [ ] = remark or other dose.

SMILES | MARV entry inh | Vaccinia Venus | LASV entry inh | Vaccinia mCherry
Cc1ccc(C(=O)CSc2nnc(-c3ccco3)o2)o1 | 0 | 10µM | ? | ?
COc1ccc(C(=O)N=c2nc(-c3ccccc3)n(-c3ccccc3)s2)cc1 | - | 0 | - | 0
C/C(=N\NC(=O)COc1ccccc1-c1ccccc1)c1cccnc1 | ? | 0 | ? | 0
COc1cccc(C(=O)N/N=C(/c2ccccc2)c2ccccn2)c1 | ? | ? | ? | 2µM
Nc1nonc1-c1nc2ccccc2n1CC(=O)Nc1ccccc1 | ? | 0 | 0 | 0
CC(C)Oc1ccc(C(=O)Nc2ccc(Cl)c(S(=O)(=O)Nc3ccc(Cl)cc3)c2)cc1 | ? | ? | 11.2µM | ?
COC(=O)c1ccc(Nc2cc(C)nc3ccc(C)cc23)cc1 | 13µM | ? | ? | 0
COc1cc2nc(CCc3nc4cc(OC)c(OC)cc4[nH]3)[nH]c2cc1OC | - | 0 | - | 0
COc1ccc(NC(=O)C(CCCCNC(=O)OC(C)(C)C)NC(=O)OCc2ccccc2)cc1 (stereo not given) | 0 | 0 | 2.06µM | 0
CCCN1CCC(Oc2cc(Nc3nc(Nc4cccc(F)c4C(N)=O)c4cc[nH]c4n3)c(OC)cc2Cl)CC1 | - | - | 13µM | -
O=C(CSCC(=O)Nc1ccccc1)N/N=C/c1c(O)ccc2ccccc12 | ? | - | 26µM | -
COc1ccc(OC)c(-c2csc(NC(=O)CSc3ccc([N+](=O)[O-])cc3)n2)c1 | ? | 0 | ? | 0
COc1ccc(/C=C/C(=O)Nc2ccc3nc(N4CCC(C)CC4)cc(C)c3c2)cc1OC | 10µM | 0[7.34 µM] | ? | 0[7.34 µM]
Cc1[nH]c2ccccc2c1/C=N/Nc1nc(Nc2ccccc2)nc(N2CCOCC2)n1 | 0.33µM | - | 5.8µM | -
COc1ccc(-c2nc3cc(F)ccc3cc2CN(C(=O)c2ccc3c(c2)OCO3)C2CC2)cc1 | - | 0 | - | 0
Cc1nn(-c2cc(C(F)(F)F)ccc2Cl)c2nc(C(F)(F)F)[nH]c(=O)c12 | 0 | 0 | 0 | 0
COc1cccc(-c2ccc(O)c(CNCc3cccc(OC)c3OC)c2)n1 | - | 0 | - | 0
c1ccc(OCCSc2nnnn2C2CCCCC2)cc1 | 0 | 0 | 14µM | -
COc1ccc(C(=O)Nc2ccc3ccccc3c2)cc1OC | 0 | 0 | ? | 0
O=C(c1ccc(Cl)cc1)c1c[nH]c(C(=O)NNc2cccc(Cl)n2)c1 | ? | 11µM | ? | ?
C/C(CC(C)(C)C1CCCCC1)=N\NC(N)=S | ? | 18µM | 16µM | 11µM
COC(=O)N/N=C/c1cn(CCCOc2ccccc2)c2ccccc12 | 15.8µM | ? | ? | ?
C[C@@]12CCC3c4ccc(OS(=O)(=O)O)cc4CCC3C1CCC2O (stereo not given in full) | - | 0 | - | 0
COC1=C(N)C(=O)c2nc(-c3nc(C(=O)O)c(C)c(-c4ccc(OC)c(OC)c4O)c3N)ccc2C1=O | 0.058µM | 0.63µM | 0.082µM | 0.71µM
Cc1ccc(/C=C/C(=O)Nc2ccc([N+](=O)[O-])cc2)o1 | 0 | 0 | 0 | ?
SMILES | MARV entry inh | Vaccinia Venus | LASV entry inh | Vaccinia mCherry
c1cncc(OC2CCN(Cc3ccc4c(c3)CN(Cc3nc5ccccc5s3)CCO4)CC2)c1 | - | 0 | - | 0
CCc1nc(NC[C@H]2CCCO2)c(C#N)c2c1COC(C)(C)C2 | 0 | - | - | -
COc1ccc(-c2nnc(COc3ccc4ccccc4c3)o2)cc1OC | ? | - | 21µM | -
CCOc1ccc2[nH]c(=O)c(CN(Cc3cccs3)Cc3nnnn3C(C)(C)C)cc2c1 | ? | 0 | ? | 0
Cc1cccc(NC(=O)CSc2nc(C)c(CC(=O)c3ccc(Br)cc3)c(C)c2C#N)c1C | ? | 0 | 0 | -
c1ccc(-c2noc(-c3ccc4ccccc4c3)n2)nc1 | 1.6µM | - | 0.29µM | -
CCOc1ccc(/C=C/C(=O)Nc2cccc(C(C)=O)c2)cc1 | 0 | 0 | 0 | 0
CCCCCC(=O)N1C[C@H](n2cc(-c3ccc(F)cc3)nn2)[C@@H](O)C[C@H]1c1ccc(C)cc1 | - | - | 0 | -
CC1=C[C@@H](C)OC2(C1)C(=O)N(Cc1ccc(Br)cc1)c1cccc(Br)c12 (stereo not given in full) | 0 | - | ? | -
COc1ccc(-c2nnc3sc(COc4ccc(C)cc4)nn23)cc1 | 0 | 0 | 13µM | -
O=[N+]([O-])c1ccc(NC(=S)NCCc2ccc(Cl)cc2)cc1 | ? | 11µM | ? | ?
O=C(Nc1ccc(OC(F)F)cc1)c1nc(SCc2ccccc2F)ncc1Cl | - | 0 | - | 0
O=C1C=CC(=O)C(CNc2ccc(C(=O)OCc3ccccc3)cc2)=C1 | ? | ? | 11.2µM | ?
Clc1ccc(CSc2cnnc3ccccc23)cc1Cl | ? | 0 | 0 | 0
COC(=O)c1ccc2nc(Nc3nc4c(F)cc(F)cc4s3)sc2c1 | 7.31µM | 0 | 3.16µM | 0
O=C(NC1CCN(Cc2ccccc2)CC1)c1cn(-c2ccccc2)nc1-c1cccnc1 | 11µM | ? | 0 | ?
Cc1cccc(NC2=NC(C)(C)N=C(N)N2)c1 | ? | 1µM | ? | ?
CCCCC(=O)OC1=C(C(=O)c2ccccc2)N(CCC)S(=O)(=O)c2ccccc21 | ? | 0 | 0 | 0
Cn1nnnc1N=N/C(=N/Nc1ccccc1)c1ccccc1 | 1µM | 0 | ? | ?
COc1ccc(NC(=O)c2c(C)oc3ccc(O)c(CN4CCCC(C)C4)c23)cc1 (stereo not given) | ? | 0 | 0 | 0
Nc1c(C(=O)Nc2cccc(C(=O)O)c2)sc2nc3c(cc12)CCCC3 | ? | 0 | 3.16µM | 0
CCOc1ccccc1-c1cc(C(=O)N/N=C/c2cccnc2)c2ccccc2n1 | 5.6µM | 0 | ? | 0
c1ccc(-c2nc3n(c2-c2ccc4c(c2)OCO4)CCC3)nc1 | - | - | 10µM | -
COc1cc(C(=O)Nc2ccc3ccccc3c2)cc(OC)c1OC | 1.41µM | 0 | 0 | 0
Cc1ccccc1N(CC(=O)NCc1ccco1)C(=O)CNS(=O)(=O)c1ccc(F)cc1 | 0 | 0 | - | 0
COc1ccc(Nc2ncc3c(n2)CC(c2ccc(C)cc2)CC3=O)cc1 (stereo not given) | ? | - | 0.23µM | -
CCOC(=O)C1=C(c2ccccc2)NC(SCC(=O)Nc2ccccc2C)=C(C#N)[C@@H]1c1ccco1 | 23.1µM | - | - | -
COc1cc(Br)cc(/C=N/NC(=O)Cc2ccc(C(F)(F)F)cc2[N+](=O)[O-])c1O | ? | 13µM | ? | 20µM
